Screens from PubChem BioAssay.
Pf growth 96h – inhibits malaria parasite growth, 96 h | P. falciparum luciferase reporter growth, 96 h | Potency, µM (top dose mostly 28.7 µM), without a hit: at the top dose activity change, negative = inhibition, actives largely listed as inhibitors | hit rate 6.9% among 320,000 | AID 504834; active means well fitted inhibition curve with a large enough effect; inconclusive means small, poorly fitted or top-dose-only effect, or another doubt; inactive means no such curve, though single readings can be large or run the other way; further: potency means the concentration at half of the fitted maximal effect; on the % scale 0 is the no-effect control and ±100 the full control effect
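P. falciparum expressing integrated firefly luciferase grown in erythrocytes (2% hematocrit, 0.05% parasitemia final) with compounds for 96 hours at 37 C, 5% CO2. Growth inhibition read as loss of luminescence after adding luciferase detection reagent.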
Cycloheximide cs – counter-screen for Shiga toxin inhibitors: cycloheximide protein synthesis inhibition. cell reporter, cycloheximide protein synthesis inhibition counterscreen. max response, %. hit rate 12% among 300,000; in the data active means max response mostly above about 13%, no sharp cut-off; inactive means mostly below about 14%; further: read at 38.3 µM for the half of the compounds with a filed dose; 0% is about no effect
NS1 function inh – influenza NS1 inhibition; Potency, µM (titrated, usually from 46.1 µM), inactives show at the highest dose activity, positive = more growth; hit rate 0.4% among 270,000; AID 2326; further: potency means the concentration at half of the fitted maximal effect; actives are rising curves; nearly all actives have a fitted effect of over 50% in size
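Growth recovery, yeast-based: influenza A NS1 expressed in S. cerevisiae causes slow growth, and suppressors are detected by OD600. The parent strain without NS1 is used as positive control.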
Pf growth 48h – inhibits P. falciparum growth in the first generation, 48 h | P. falciparum luciferase growth in erythrocytes, 48 h | Potency, µM (titrated, usually from 28.7 µM), inactives show at the top dose activity change, negative = inhibition, most hits filed as inhibitors | hit rate 5.9% among 310,000; active means well fitted inhibition curve with a large enough effect; inconclusive means small, poorly fitted or top-dose-only effect, or another doubt; inactive means no such curve, though single readings can be large or run the other way; further: potency means the concentration at half of the fitted maximal effect; on the % scale 0 is the no-effect control and ±100 the full control effect
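Erythrocytes infected with P. falciparum carrying an integrated firefly luciferase reporter (2% hematocrit, 0.1% parasitemia final) were exposed to compounds in RPMI 1640 with 0.5% Albumax at 37 C, 5% CO2. Growth inhibition was scored as reduced luminescence.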
Shiga toxin inh – blocks Shiga toxin action in Vero cells | hit rate 9.2% among 290,000 | Vero cells, Shiga toxin protein synthesis inhibition reporter | inhibition, % at 38.7 µM; in the data active means inhibition mostly above about 28%, no sharp cut-off; inactive means mostly below about 43%; further: 0% is about no effect
SARS PLP yeast – blocks SARS-CoV papain-like protease in a yeast assay | Potency, µM (series often up to 32.9 µM), for inactives: at the highest dose activity, positive = growth rescue, most hits filed as activators | S. cerevisiae expressing SARS-CoV PLpro, growth rescue | hit rate 0.19% among 330,000 | AID 485353; further: potency means the concentration at half of the fitted maximal effect; 0% is about no effect; nearly all actives have a fitted effect of over 55% in size
Numbers without * were called inactive. An excerpt weighted towards active compounds, which were near 21% of everything screened. Unless noted, the call rests on the fitted dose curve.

How did O=C(Nc1ccc2c(c1)OCO2)N1CCN(c2ccccc2Cl)CC1 do in these assays?
Pf growth 96h: -11.2%; Cycloheximide cs: 51.8*; NS1 function inh: -6.1%; Shiga toxin inh: 84.6*; SARS PLP yeast: -13.4%

How did COc1ccc2nc(NC(=O)CCNC(=O)c3ccccc3Cl)sc2c1 do in these assays?
Pf growth 96h: 44.0%; Cycloheximide cs: 32.6*; Pf growth 48h: 6.6%; Shiga toxin inh: 76.6*; SARS PLP yeast: 1.8%

Results for CCc1cccc2c(/C=N/NC(=O)c3cccc(S(=O)(=O)Nc4ccccc4Cl)c3)c[nH]c12 ?
Pf growth 96h: 47.4%; Cycloheximide cs: -3.8; NS1 function inh: inconclusive; Pf growth 48h: 2.1%; Shiga toxin inh: -3.7; SARS PLP yeast: -7.8%

Results for O=C1CCC(C(=O)N(Cc2cccs2)C2(C(=O)NC3CCCCC3)CCCCC2)N1 (stereo not given) ?
Pf growth 96h: -16.0%; Cycloheximide cs: 7.5; Pf growth 48h: -12.8%; Shiga toxin inh: -16.2; SARS PLP yeast: 2.8%

What do the screens show for `O=C(CSc1nc(-c2ccccc2Cl)ns1)Nc1ccc2c(c1)OCO2`?
Pf growth 96h: inconclusive; Cycloheximide cs: 15.2*; NS1 function inh: -2.1%; Pf growth 48h: 1.17µM*; Shiga toxin inh: 22.7; SARS PLP yeast: -22.0%

How did O=C(COC(=O)c1cc([N+](=O)[O-])ccc1N1CCOCC1)NCc1ccc(Cl)cc1Cl do in these assays?
Pf growth 96h: -27.6%; Cycloheximide cs: -0.9; NS1 function inh: 20.7%; Pf growth 48h: -5.2%; Shiga toxin inh: 7.9; SARS PLP yeast: 18.6%

Results for CCOC(=O)CC(=O)CSc1ncnc2c1nnn2-c1ccccc1 ?
Pf growth 96h: inconclusive; Cycloheximide cs: 16.7; NS1 function inh: 18.9%; Pf growth 48h: 6.7%; Shiga toxin inh: 30.3; SARS PLP yeast: 4.0%

How did COc1ccc(/C=C/C(=O)Nc2cccc(C(C)=O)c2)cc1 do in these assays?
Pf growth 96h: inconclusive; Cycloheximide cs: 60.1*; NS1 function inh: -23.2%; Pf growth 48h: 136.1%; Shiga toxin inh: 67.8*; SARS PLP yeast: -26.1%

What do the screens show for `S=c1[nH]cc(-c2ccc(Cl)cc2)n1Cc1ccccc1`?
Pf growth 96h: -29.5%; Cycloheximide cs: 14.0*; NS1 function inh: -0.8%; Pf growth 48h: -17.5%; Shiga toxin inh: 13.4; SARS PLP yeast: 0.6%

What do the screens show for `Cc1ccccc1NCc1nc2ccccc2n1C`?
Pf growth 96h: 0.0%; Cycloheximide cs: 55.3*; NS1 function inh: -17.3%; Pf growth 48h: 154.9%; Shiga toxin inh: 84.2*; SARS PLP yeast: -5.8%

Results for COc1ccc(-c2cc(C(=O)N/N=C(\C)c3cccnc3)c3ccccc3n2)cc1 ?
Pf growth 96h: 5.9%; Cycloheximide cs: 12.0*; NS1 function inh: 19.1%; Pf growth 48h: 11.5%; Shiga toxin inh: 53.4; SARS PLP yeast: -0.2%

Results for COc1cc(C2CC(=O)C=C(O)C2)cc(OC)c1OC (stereo not given) ?
Pf growth 96h: inconclusive; Cycloheximide cs: -0.8; NS1 function inh: 2.3%; Pf growth 48h: 5.86µM*; Shiga toxin inh: 0.8; SARS PLP yeast: -2.8%

How did COc1ccc(N2CCN(C(=O)CNC(=O)c3nn(-c4ccc(OC)cc4)c(=O)c4ccccc34)CC2)cc1 do in these assays?
Pf growth 96h: 14.7µM*; Cycloheximide cs: -3.4; NS1 function inh: -10.8%; Pf growth 48h: 0.0%; Shiga toxin inh: -2.3; SARS PLP yeast: 0.9%

What do the screens show for `CCn1nnc2cc(C(=O)O)ccc21`?
Pf growth 96h: 31.8%; Cycloheximide cs: 1.5; NS1 function inh: 0.4%; Pf growth 48h: 31.8%; Shiga toxin inh: -2.6; SARS PLP yeast: -0.2%

Results for O=C(CSc1ccc(-c2ccc(F)cc2)nn1)N1CCCCC1 ?
Pf growth 96h: 100.3%; Cycloheximide cs: 10.7; NS1 function inh: -6.9%; Pf growth 48h: 55.5%; Shiga toxin inh: 49.1*; SARS PLP yeast: -2.7%

How did Cc1ccc(C)c(NS(=O)(=O)c2ccc3[nH]c(=O)oc3c2)c1 do in these assays?
Pf growth 96h: 9.6%; Cycloheximide cs: 1.6; NS1 function inh: 0.3%; Pf growth 48h: 5.2%; Shiga toxin inh: 8.6; SARS PLP yeast: 0.3%

What do the screens show for `CCN(CC)S(=O)(=O)c1ccc(N2CCOCC2)c(NCC(=O)Nc2ccc(F)cc2)c1`?
Pf growth 96h: -16.5%; Cycloheximide cs: 11.7; Pf growth 48h: inconclusive; Shiga toxin inh: 4.4; SARS PLP yeast: 0.3%

How did Cc1ccc(-c2cnc(C3CC3)o2)cc1S(=O)(=O)Nc1ccccc1 do in these assays?
Pf growth 96h: 14.7µM*; Cycloheximide cs: -8.2; NS1 function inh: -32.7%; Pf growth 48h: inconclusive; Shiga toxin inh: -2.8; SARS PLP yeast: -10.4%

Results for COc1ccc(C(=O)Nn2cnc3ccccc3c2=O)cc1[N+](=O)[O-] ?
Pf growth 96h: -12.2%; Cycloheximide cs: 4.7; NS1 function inh: 0.0%; Shiga toxin inh: 4.2; SARS PLP yeast: 2.3%

What do the screens show for `COc1ccc(OCCCC(=O)NCCc2nc3ccccc3[nH]2)cc1`?
Pf growth 96h: 84.7%; Cycloheximide cs: -2.7; NS1 function inh: 1.0%; Pf growth 48h: inconclusive; Shiga toxin inh: -6.0; SARS PLP yeast: -1.1%

What do the screens show for `CCN(CCn1cccn1)C(=O)CCc1nnc(-c2ccc3c(c2)OCO3)o1`?
Pf growth 96h: inconclusive; Cycloheximide cs: -1.0; NS1 function inh: 3.3%; Pf growth 48h: 20.3%; Shiga toxin inh: 40.7; SARS PLP yeast: 0.8%

Results for O=C(O)c1sc2cc(C(F)(F)F)cnc2c1-c1ccccn1 ?
Pf growth 96h: inconclusive; Cycloheximide cs: -2.2; Pf growth 48h: 349.2%; Shiga toxin inh: -3.7; SARS PLP yeast: -5.4%

What do the screens show for `Clc1ccc2nc(-c3ccc(Br)s3)cn2c1`?
Pf growth 96h: -18.9%; Cycloheximide cs: 22.3*; NS1 function inh: -23.3%; Pf growth 48h: inconclusive; Shiga toxin inh: 41.5*; SARS PLP yeast: -17.1%

How did COc1ccc(C2Oc3ccccc3C3=C2C(c2cccs2)n2ncnc2N3)cc1 (stereo not given) do in these assays?
Cycloheximide cs: 4.6; NS1 function inh: inconclusive; Pf growth 48h: 8.28µM*; Shiga toxin inh: 13.4; SARS PLP yeast: 10.4%

What do the screens show for `COc1cc(C(=O)Nc2cccc(-c3cn4cccnc4n3)c2)cc(OC)c1OC`?
Pf growth 96h: inconclusive; Cycloheximide cs: 3.2; Pf growth 48h: inconclusive; Shiga toxin inh: 13.6; SARS PLP yeast: 5.1%
